Data taken from ChEMBL document CHEMBL4296182, “CO-ADD screening of NIH NCI Diversity Set V”.
For part of these data: Potency and affinity values are given separately.

Columns and labels:
[1] = test system: Staphylococcus aureus; experiment: Antibacterial activity against Staphylococcus aureus MRSA ATCC 43300 (CO-ADD:GP_020); MIC in CAMBH media using NBS plates, by Resazurin F(560/590); type: functional; conditions: Concentration 20 uM, ASSAY_TEST Inhibition of Bacterial Growth, detection method Resazurin, Fluorescence (ex560/em590), MEDIA CAMHB, plate type 384well, CORNING #3640, time 18 hr
[2] = test system: Acinetobacter baumannii; experiment: Antibacterial activity against Acinetobacter baumannii ATCC 19606 (CO-ADD:GN_034); MIC in CAMBH media using NBS plates, by Resazurin F(560/590); type: functional; conditions: Concentration 20 uM, ASSAY_TEST Inhibition of Bacterial Growth, detection method Resazurin, Fluorescence (ex560/em590), MEDIA CAMHB, plate type 384well, CORNING #3640, time 18 hr
[3] = test system: Escherichia coli; experiment: Antibacterial activity against Escherichia coli ATCC 25922 (CO-ADD:GN_001); MIC in CAMBH media using NBS plates, by Resazurin F(560/590); type: functional; conditions: Concentration 20 uM, ASSAY_TEST Inhibition of Bacterial Growth, detection method Resazurin, Fluorescence (ex560/em590), MEDIA CAMHB, plate type 384well, CORNING #3640, time 18 hr
[4] = test system: Klebsiella pneumoniae; conditions: Concentration 20 uM; ASSAY_TEST Inhibition of Bacterial Growth; detection method Absorption (OD600); MEDIA CAMHB; plate type 384well; NBS; CORNING #3640; time 18 hr
[5] = test system: Candida albicans; conditions: 20 µM
[6] = test system: Cryptococcus neoformans; conditions: Concentration 20 uM; ASSAY_TEST Inhibition of Fungal Growth; detection method Resazurin; Absorption (OD600-OD570); plate type 384well; NBS; CORNING #3640

SMILES | Inhibition [1] [%] | Inhibition [2] [%] | Inhibition [3] [%] | Inhibition [4] [%] | Inhibition [5] [%] | Inhibition [6] [%]
C#CCSc1nc(-c2ccco2)n[nH]1 | 6.25 | 16.42 | -3.2 | 9.41 | 3.4 | -6.15
CNc1ccc(/N=N/c2cc[n+]([O-])cc2C)cc1C | -1.07 | -11.34 | 7.82 | 8.63 | -0.41 | -28.56
CN(C)c1ccc(/N=N\c2cccc3ccoc23)cc1 | -15.18 | -4.75 | -16.41 | -3.95 | 3.86 | -4.24
CCOCc1cc(O)nc(SC)n1 | 12.32 | -13.24 | 14.73 | 11.3 | -0.55 | -4.91
COC1OCC(O)C(NC(=O)N(C)N=O)C1O (stereo not given) | -1.39 | 15.65 | -7.74 | 18.14 | 5.35 | -2.94
Nc1ccc(/N=N/c2ccc(O)cc2)c(N)n1 | -3.88 | -10.7 | 0 | 0.93 | 0.86 | -14.36
CN1C=C/C(=C/[N+](=O)[O-])N(C)C1=O | 9.11 | -6.18 | 4.71 | 0.88 | 1.05 | -5.15
O=C(c1ccccc1)c1ccc(-c2ccc(O)cc2)cc1 | -4.49 | -14.62 | 8.24 | 15.69 | 6.54 | -10.56
CC(C)NCC1CCc2cc(CO)c([N+](=O)[O-])cc2N1 (stereo not given) [OXAMNIQUINE] | 9.47 | -13.41 | 4.95 | 3.1 | 2.55 | -8.23
CC(=O)Nc1ccc(OCCOc2ccc([N+](=O)[O-])cc2)cc1 | 16.53 | 7.01 | 2.93 | 10.72 | -1.95 | -16.57
Cn1c(C(=O)c2ccncc2)cc2ccccc21 | 10.4 | 13.49 | 0.36 | 4.66 | 5.59 | -4.68
NC(=O)c1cc(Br)cc(C2CCCCC2)c1O | 12.02 | -1.26 | 2.39 | 15.38 | 2.63 | -10.76
Cn1c(=O)c2nc(CCCc3ccc([N+](=O)[O-])cc3)[nH]c2n(C)c1=O | 7.08 | -13.97 | 3.35 | 12.88 | 0.38 | -9.63
CCOC(=O)c1cc(-c2cccnc2)nc2c(Cl)cc(Cl)cc12 | 15.12 | -10.84 | 5.86 | 9.75 | 4.8 | -6.65
Clc1nc2nc3n(c2nc1Cl)CCC3 | 9.08 | 6.51 | 0.57 | 2.17 | 3.01 | -9.39
OC(COc1ccc(Cl)cc1)CN1CCN(c2cccc(Cl)c2)CC1 (stereo not given) | 15.95 | -3.41 | 10.45 | 10.9 | -0.89 | -14.11
CN(C)c1ccc(C(c2ccc(N(C)C)cc2)c2ccc([N+](=O)[O-])cc2)cc1 | 15.85 | 11.72 | -1.1 | 17.42 | 2.89 | -7.55
CCOc1ccc(S(=O)(=O)c2ccc(C)cc2)c2c1no[n+]2[O-] | 12.11 | 5.81 | 11.8 | 9.49 | 1.5 | -13.62
Cc1ccc(NC(=O)N2CCCCC2)cc1NC(=O)N1CCCCC1 | -1.56 | 7.43 | 3.01 | 16.93 | 3.17 | 1.83
CN(C)C(=S)/N=c1\ssc(=S)n1Cc1ccco1 | 13.2 | 6.63 | 0.6 | 0.81 | 2.24 | 5.1
CCC(C)Nc1nc2c(c(=O)n(C)c(=O)n2C)n1C (stereo not given) | 12.63 | 12.04 | -1.91 | 12.65 | 3.5 | -7.05
Cn1nc(NC(=O)C(F)(F)F)c2ncc(-c3ccc(Cl)cc3)nc21 | 20.42 | 13.75 | 1.31 | 13.33 | 2.95 | -3.57
CC(=O)n1cc(C2CC(=O)OC3=C2CC(=O)C(C)(C)C3)c2ccccc21 (stereo not given) | 13.95 | 4.13 | 1.01 | 11.94 | 2.8 | -0.61
Nc1nc(SCc2ccccn2)c2ncn(C3OC(CO)C(O)C3O)c2n1 (stereo not given) | 6.83 | 2.95 | 4.84 | 10.89 | -1.39 | -4.63
O=C(Nc1ccc(Cl)c([N+](=O)[O-])c1)Nc1nc2ccccc2s1 | 44.46 | 0.46 | 3.52 | 21.95 | 9.03 | 11.69
